Data on 32 compounds can be found in PubChem BioAssay (EPA / NIEHS).

Calls of active or inactive are those of the source. The calls were made as follows: active = hit-call score of the fitted dose curve at least 0.9, where 1 is the maximum; inactive = score below 0.9.

The assay in a line: CCTE_Mundy_HCI_Cortical_Synap_Neur_Matur_NeuriteSpotCountPerNeuron: CCTE's Synaptogenesis and Neurite Maturation Assay in rat cortical cells for Neurite Spot Count per Neuron Count, Mundy Lab (AID 2284215). The method, then: CCTE_Mundy_HCI_Cortical_Synap&Neurite_Matur is a multiplexed, cell-based-readout assay that uses rat primary cortical cells with measurements taken at 288.33 hours after chemical dosing in a microplate: 96-well plate.CCTE_Mundy_HCI_Cortical_Synap_Neur_Matur_NeuriteSpotCountPerNeuron is one of eight components of the CCTE_Mundy_HCI_Cortical_Synap&Neurite_Matur assay. It measures synaptogenesis and neurite maturation related to number of neurite-associated synapses (synaptophysin puncta) per neuron using High Content Imaging of fluorescently labelled markers.[…] Using a type of morphology reporter, loss -of-signal activity can be used to understand developmental effects.
Cells are plated onto 96 well plates and allowed 2 hr for attachment to the substrate. At days in vitro (DIV) 5, Cytosine Arabinoside (AraC) is added to arrest glial cell growth. Chemicals are dosed and a media change is performed at DIV 7 of differentiation and is continued through DIV 12 when the experiment is terminated. Cells are fixed with […] and Hoechst Dye. Cells are stained using Millipore Mouse anti-MAP2MAB3418 (1:800) and Millipore Rabbit anti-Synaptophysinsc-1750 (1:250) primary antibodies and Alexa Fluor-488 goat anti-mouse and AlexaFluor-546 goat anti-rabbit secondary antibodies to label neuronal cell nuclei, synapses and neurites. A Cellomics ArrayScan VTi HCS Reader is used for automated image acquisition and analysis of neurite outgrowth.
With `CCOP(=S)(OCC)SCS(=O)C(C)(C)C` (configuration not stated), the compound was classed as inactive. In general, AC50 refers to the concentration giving half of the maximal activity seen. As to `[CH3][Hg][Cl]`, the AC50 is 0.576 µM (active).

As for `Brc1ccc(Oc2ccc(Br)cc2Br)c(Br)c1`, the half-maximal activity concentration (AC50) is 8.25 µM (active).

As to `CN1C(=O)CN=C(c2ccccc2)c2cc(Cl)ccc21`, the result was inactive.

On to `Cn1nc(C(F)(F)F)c(CS(=O)(=O)C2=NOC(C)(C)C2)c1OC(F)F`, for which the AC50 was 9.92 µM (active). For `O=[As]O`, the half-maximal activity concentration (AC50) was 5 µM (active). With `CC1(C)[C@H](C(=O)O[C@H](C#N)c2cccc(Oc3ccccc3)c2)[C@@H]1C=C(Br)Br`, the half-maximal activity concentration (AC50) is 7.04 µM (active). With `CC1(C)[C@@H](C=C(Cl)Cl)[C@@H]1C(=O)O[C@@H](C#N)c1ccc(F)c(Oc2ccccc2)c1`, the result was inactive.

For the compound `CCC[CH2][Sn]([CH2]CCC)([CH2]CCC)[O][Sn]([CH2]CCC)([CH2]CCC)[CH2]CCC`, the AC50 is 0.0226 µM (active). For `COC(=O)[C@H]1[C@@H](OC(=O)c2ccccc2)C[C@@H]2CC[C@H]1N2C`, the compound was called inactive.

`CCOP(=O)(OCC)OC(Cl)C(Cl)(Cl)Cl` (configuration not stated): the call was inactive. Turning to `C=CCN1CC[C@]23c4c5ccc(O)c4O[C@H]2C(=O)CC[C@@]3(O)[C@H]1C5`, the outcome was inactive. On to `CC(=O)[O-].[Tl+]`, for which the AC50 is 24.4 µM (active).

Turning to `CCOP(=O)(OCC)SCSCC`, the outcome was inactive. Consider `CC1(C)C(C=C(Cl)c2ccc(Cl)cc2)C1C(=O)OC(C#N)c1ccc(F)c(Oc2ccccc2)c1` (configuration not stated), for which the AC50 is 72 µM (active). In the case of `CCOP(=O)(OCC)SCSC(C)(C)C`, the compound was classed as inactive.

Turning to `C[C@H](N)Cc1ccccc1`, the compound was called inactive.

Turning to `C#CCN(C)[C@H](C)Cc1ccccc1`, the compound was called inactive.

On to `[CH3][Sn]([CH3])[CH3]`, for which the AC50 was 1.77 µM (active). On the same count and under the same terms, as for `[Cd+2].[Cl-].[Cl-]`, the figure is 1.19 µM (active); as for `CC1(C)C(C=C(Cl)Cl)C1C(=O)O[C@H](C#N)c1cccc(Oc2ccccc2)c1` (some centres not stated), 10.8 µM (active). In the case of `CN[C@]1(c2ccccc2Cl)CCCCC1=O`, the call was inactive. On the same count and under the same terms, as for `CC(=O)[O-].CC(=O)[O-].O.O.O.[Pb+2]`, the entry is “inactive”.

For `O=C(O)CNCP(=O)(O)O`, the compound was called inactive.

With `CNC(=N[N+](=O)[O-])NCC1CCOC1` (configuration not stated), the AC50 is 0.00988 µM (active). In the case of `CC1(C)[C@H](C=C(Cl)Cl)[C@H]1C(=O)OCc1c(F)c(F)cc(F)c1F`, the AC50 is 9.68 µM (active). `CC1(C)[C@H](C=C(Cl)Cl)[C@@H]1C(=O)O[C@@H](C#N)c1cccc(Oc2ccccc2)c1`: the compound was called inactive. Still for that read-out and setting: as for `CCOP(=O)(Oc1cnc(C(C)(C)C)nc1)OC(C)C` (configuration not stated), the entry is “inactive”. `C[n+]1ccc(-c2cc[n+](C)cc2)cc1`: the AC50 is 0.989 µM (active). With `O.O.O.O.O.[Cd+2].[Cd+2].[Cl-].[Cl-].[Cl-].[Cl-]`, the concentration at half-maximal activity (AC50) was 1.62 µM (active).

Regarding `Cc1ccc(OP(=O)(Oc2ccc(C)cc2)Oc2ccc(C)cc2)cc1` (tested in a mixture with another compound), the AC50 is 15 µM (active). As for `COP(=O)(OC)SCN1C(=O)c2ccccc2C1=O`, the compound was classed as inactive.
